From PubChem BioAssay
Inconclusive results are not listed. Active and inactive are the calls of the source.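 The calls were made as follows, unless noted: active = inhibition above the screen-wide mean plus 3 SD, about 51%; inactive = the rest.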

Legend:
[1] = yeast TOR pathway RPL19A-GFP modulators, primary screen, cell-based, S. cerevisiae, multiplex flow cytometry (AID 1862; in the data active = percent of DMSO control GFP below about 86%;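 also: lower values mimic rapamycin by blocking the RPL19A rise seen in DMSO cells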); details: S. cerevisiae RPL19A-GFP strain, flow cytometry fluorescence, 3 h; at 10 µM; stronger effect = lower value
[2] = modulators of MEP2-GFP levels in yeast, primary screen, S. cerevisiae, multiplex flow cytometry (AID 1867;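 active = GFP response, as percent of the DMSO control, above the screen-wide mean plus 3 SD, about 139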;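 also: median GFP channel fluorescence of barcode-gated MEP2-GFP cells measured by flow cytometry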); details: S. cerevisiae MEP2-GFP strain, 3 h, at 10 µM, stronger effect = higher value, 100% means same as DMSO wells
[3] = modulators of CIT2-GFP expression in yeast, primary screen, S. cerevisiae, GFP fusion, multiplex flow cytometry (AID 1870;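 active = percent response above a set limit, the screen-wide mean plus 3 SD, cut at about 130% in these data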;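 also: barcoded CIT2-GFP strain pooled with four other GFP strains with rapamycin as positive control; median GFP fluorescence per well over plate mean of DMSO wells so 100% = DMSO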); details: 3 h, at 10 µM, stronger effect = higher value
[4] = modulators of LAP4-GFP expression in yeast, primary screen, S. cerevisiae, multiplex flow cytometry (AID 1873;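 active = GFP signal, as percent of the solvent control, above the screen mean plus 3 SD, about 149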); details: 3 h, at 10 µM, stronger effect = higher value
[5] = modulators of AGP1-GFP expression in yeast TOR pathway, primary screen, cell-based, multiplex flow cytometry, S. cerevisiae (AID 1887;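 active = GFP signal above the screen-wide mean plus 3 SD, that is over about 124.5% of the solvent control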;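 also: AGP1-GFP fusion strain of S. cerevisiae within a five-strain barcoded multiplex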); details: 3 h, at 10 µM, stronger effect = higher value
[6] = inhibitors of CD8+ T cell-vesicle binding, pilot screen, LFA-1/ICAM-1 modulator project, MLPCN validation set, flow cytometry (AID 2523;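 active = response below a set limit, under 55% cells CD8-positive and vesicle-bound, and CD8 cells' 90th-percentile brightness under 279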;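 as to vesicle binding response: mean PE anti-B7-1 fluorescence of CD8+ cells relative to row control; 100% = QL9-loaded vesicles with DMSO vehicle in the same plate row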); details: 2C mouse CD8+ T cells, at 7 µM, stronger effect = lower value; double positive events: measured here: CD8+/vesicle+ event percentage
[7] = target: Integrin beta-1 (Homo sapiens) + Integrin alpha-4 (Homo sapiens) (UniProt P13612+P05556); assay: inhibition of HUTS-21 binding to VLA-4, pilot screen, VLA-4 allosteric modulator project, U937 cells, HUTS-21 mAb, flow cytometry, validation set (AID 2674;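 active = inhibition above 50%, about 3 SD of the validation set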;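 also: antibody binding induced by the VLA-4 ligand LDV present at three times its Kd; 0% = LDV ligand with antibody and no compound and 100% = antibody without LDV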); details: HUTS-21 LIBS mAb binding, at 6.7 µM, stronger effect = higher value, binding induced by LDV ligand
Integrin beta-1 (Homo sapiens) + Integrin alpha-4 (Homo sapiens), sequence (P05556 whole entry, looked up): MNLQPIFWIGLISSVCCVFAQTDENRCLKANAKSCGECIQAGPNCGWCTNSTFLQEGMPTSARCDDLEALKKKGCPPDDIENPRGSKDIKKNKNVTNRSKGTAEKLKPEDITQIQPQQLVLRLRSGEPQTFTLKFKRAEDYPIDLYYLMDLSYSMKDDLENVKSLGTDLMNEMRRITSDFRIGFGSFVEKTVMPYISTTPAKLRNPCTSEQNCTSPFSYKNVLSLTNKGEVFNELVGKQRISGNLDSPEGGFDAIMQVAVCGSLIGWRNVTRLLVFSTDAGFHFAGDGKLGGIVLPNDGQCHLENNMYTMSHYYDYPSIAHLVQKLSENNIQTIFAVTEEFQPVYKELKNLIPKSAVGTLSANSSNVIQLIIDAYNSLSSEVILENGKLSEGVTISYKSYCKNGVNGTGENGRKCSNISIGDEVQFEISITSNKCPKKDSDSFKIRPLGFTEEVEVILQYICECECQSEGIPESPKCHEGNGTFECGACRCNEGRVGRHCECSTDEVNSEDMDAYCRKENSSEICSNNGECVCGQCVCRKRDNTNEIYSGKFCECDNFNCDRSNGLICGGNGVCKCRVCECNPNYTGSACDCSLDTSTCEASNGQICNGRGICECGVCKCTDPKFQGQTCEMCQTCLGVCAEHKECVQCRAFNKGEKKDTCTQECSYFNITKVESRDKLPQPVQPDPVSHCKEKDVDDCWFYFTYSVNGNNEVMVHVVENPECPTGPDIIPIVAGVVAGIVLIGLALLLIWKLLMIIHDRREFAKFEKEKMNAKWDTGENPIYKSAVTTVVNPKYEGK
Integrin beta-1 (Homo sapiens) + Integrin alpha-4 (Homo sapiens), sequence (P13612 whole entry, looked up): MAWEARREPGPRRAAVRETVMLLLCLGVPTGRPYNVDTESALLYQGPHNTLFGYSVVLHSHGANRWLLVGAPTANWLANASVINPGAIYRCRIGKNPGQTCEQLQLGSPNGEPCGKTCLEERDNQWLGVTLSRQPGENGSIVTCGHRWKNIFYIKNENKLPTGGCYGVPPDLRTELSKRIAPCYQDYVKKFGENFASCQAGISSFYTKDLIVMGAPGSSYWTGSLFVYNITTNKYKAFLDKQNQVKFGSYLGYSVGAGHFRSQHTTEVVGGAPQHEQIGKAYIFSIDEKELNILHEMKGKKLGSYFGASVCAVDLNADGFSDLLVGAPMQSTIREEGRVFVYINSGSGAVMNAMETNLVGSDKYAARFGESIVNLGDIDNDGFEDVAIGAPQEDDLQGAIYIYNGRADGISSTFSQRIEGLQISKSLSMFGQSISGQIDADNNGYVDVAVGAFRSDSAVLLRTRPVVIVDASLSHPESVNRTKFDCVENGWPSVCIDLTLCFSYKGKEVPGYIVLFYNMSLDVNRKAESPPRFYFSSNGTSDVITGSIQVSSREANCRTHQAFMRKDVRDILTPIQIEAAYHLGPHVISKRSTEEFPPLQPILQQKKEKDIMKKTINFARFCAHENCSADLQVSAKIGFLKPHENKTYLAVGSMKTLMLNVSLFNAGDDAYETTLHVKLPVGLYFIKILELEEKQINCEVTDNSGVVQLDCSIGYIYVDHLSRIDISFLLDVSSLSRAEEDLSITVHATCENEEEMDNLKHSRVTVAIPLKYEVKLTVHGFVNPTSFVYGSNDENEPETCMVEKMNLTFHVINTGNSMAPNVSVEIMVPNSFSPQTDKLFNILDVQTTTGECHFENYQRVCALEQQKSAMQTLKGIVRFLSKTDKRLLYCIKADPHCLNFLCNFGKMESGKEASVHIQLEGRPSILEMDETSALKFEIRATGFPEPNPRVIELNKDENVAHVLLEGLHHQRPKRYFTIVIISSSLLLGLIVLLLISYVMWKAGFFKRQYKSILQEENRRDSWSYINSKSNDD

[8] = superoxide lowering in aged yeast cells, pilot screen, validation compound set (AID 2706;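 active = superoxide response below 65% of plate, a cut near 3 SD across the whole screen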;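 also: yeast exposed to compound for one week at 30 degrees C before staining; 100% = mean of all compound wells on the same plate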); details: S. cerevisiae aging, superoxide DHE fluorescence; at 10 µM, stronger effect = lower value
[9] = target: Beta-adrenergic receptor kinase 1 (Homo sapiens) (UniProt P25098); assay: GRK2 binders displacing RNA aptamer, biochemical, validation, human GRK2, bead flow cytometry (AID 488806;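 active = aptamer binding inhibition above 30%, about 3 SD of noise from non-fluorescent compounds; inactive = inhibition at or below 30%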); details: bead-bound GRK2, FAM-aptamer displacement, at 10 µM, stronger effect = higher value
Beta-adrenergic receptor kinase 1 (Homo sapiens), sequence (P25098 whole entry, looked up): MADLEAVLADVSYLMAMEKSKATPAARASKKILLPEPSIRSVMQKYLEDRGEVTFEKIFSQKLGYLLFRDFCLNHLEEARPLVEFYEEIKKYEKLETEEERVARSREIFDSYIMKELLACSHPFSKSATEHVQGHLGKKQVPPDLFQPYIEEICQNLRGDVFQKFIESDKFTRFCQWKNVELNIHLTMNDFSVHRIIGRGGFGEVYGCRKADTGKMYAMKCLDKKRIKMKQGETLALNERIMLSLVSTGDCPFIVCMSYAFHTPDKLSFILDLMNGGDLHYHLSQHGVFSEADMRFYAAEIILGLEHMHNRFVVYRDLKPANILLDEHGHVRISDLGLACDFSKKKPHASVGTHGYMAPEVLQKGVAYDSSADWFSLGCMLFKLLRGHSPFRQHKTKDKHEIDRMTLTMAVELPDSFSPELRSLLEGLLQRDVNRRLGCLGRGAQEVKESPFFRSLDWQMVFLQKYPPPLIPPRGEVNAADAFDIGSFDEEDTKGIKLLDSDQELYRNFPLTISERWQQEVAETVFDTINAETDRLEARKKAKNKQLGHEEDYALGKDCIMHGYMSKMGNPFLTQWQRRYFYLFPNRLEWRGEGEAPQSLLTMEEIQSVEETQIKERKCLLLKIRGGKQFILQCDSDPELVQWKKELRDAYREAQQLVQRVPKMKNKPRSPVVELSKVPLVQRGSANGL

[10] = target: AP-2 complex subunit beta (Homo sapiens) (UniProt P63010); assay: inhibitors of arrestin peptide binding to AP2, pilot screen, biochemical, validation set, GST-AP2 beads, flow cytometry (AID 504541;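 active = inhibition above 54%, about 3 SD of non-fluorescent compounds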;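 also: AP2 carries R879A mutation and is captured from E. coli lysate; bead-bound FITC arrestin peptide fluorescence measuring arrestin peptide binding to AP2; 0% = DMSO wells and 100% = excess unlabeled arrestin peptide control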); details: FITC arrestin peptide, at 10 µM, stronger effect = higher value, AP2 beta2 appendage fragment, R879A mutant
AP-2 complex subunit beta (Homo sapiens), sequence (P63010 whole entry, looked up, the tested form may be a part, one chain of several): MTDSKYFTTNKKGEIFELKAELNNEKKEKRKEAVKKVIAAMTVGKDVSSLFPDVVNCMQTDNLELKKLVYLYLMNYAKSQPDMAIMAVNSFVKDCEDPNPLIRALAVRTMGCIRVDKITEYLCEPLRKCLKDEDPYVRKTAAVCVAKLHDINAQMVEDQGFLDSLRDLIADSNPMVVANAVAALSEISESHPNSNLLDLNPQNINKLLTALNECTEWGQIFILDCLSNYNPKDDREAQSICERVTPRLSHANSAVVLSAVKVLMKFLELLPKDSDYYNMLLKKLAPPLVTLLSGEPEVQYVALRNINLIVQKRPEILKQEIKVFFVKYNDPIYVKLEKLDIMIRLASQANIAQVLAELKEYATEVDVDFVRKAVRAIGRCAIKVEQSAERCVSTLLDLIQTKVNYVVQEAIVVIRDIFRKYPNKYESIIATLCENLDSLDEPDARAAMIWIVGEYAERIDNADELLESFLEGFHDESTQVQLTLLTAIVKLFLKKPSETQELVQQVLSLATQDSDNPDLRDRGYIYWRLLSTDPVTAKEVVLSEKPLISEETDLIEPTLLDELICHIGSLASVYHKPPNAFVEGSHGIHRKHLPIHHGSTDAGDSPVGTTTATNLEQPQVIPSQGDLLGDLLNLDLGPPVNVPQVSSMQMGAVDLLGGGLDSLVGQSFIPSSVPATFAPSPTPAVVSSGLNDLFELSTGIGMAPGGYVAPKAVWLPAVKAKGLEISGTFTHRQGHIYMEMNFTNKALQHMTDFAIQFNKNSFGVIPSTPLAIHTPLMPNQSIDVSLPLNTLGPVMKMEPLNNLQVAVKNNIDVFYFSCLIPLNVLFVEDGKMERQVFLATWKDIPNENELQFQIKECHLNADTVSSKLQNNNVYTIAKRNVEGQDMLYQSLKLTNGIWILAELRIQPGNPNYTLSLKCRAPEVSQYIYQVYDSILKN

[11] = yeast V-ATPase proton transport modulators, S. cerevisiae, pHLuorin, HTS validation (AID 504600; in the data active = response above about 15%;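 also: plate controls were DMSO for no effect and reference compound for full effect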); details: S. cerevisiae pHLuorin cytosolic pH, at 10 µM, stronger effect = higher value
[12] = tested on: anti-desmoglein-3 scFv antibody binding to human DSG3; assay: inhibitors of anti-DSG3 scFv binding to DSG3, pilot screen, biochemical, validation compound set, bead-based, flow cytometry (AID 588368;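 active = binding below the plate cutoff, the plate median minus 3 SD, with a reading above zero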;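 also: signal is the median channel fluorescence of bead-bound GFP antibody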); details: Protein G beads, DSG3-Fc, scFv-GFP binding, at 10 µM, stronger effect = lower value
[13] = inhibitors of fungal efflux pumps CDR1, CDR2, MDR1, pilot screen, validation compound set, multiplex, phenotypic (AID 588506;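 active = efflux inhibition above 0.42, the validation set average plus 4 SD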;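 also: Nile Red retained in cells so higher fluorescence means more efflux inhibition; 0 = negative control wells and 1 = enniatin B 25 µM full block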); details: S. cerevisiae pump-expressing triplex, Nile Red efflux flow cytometry; at 10 µM; stronger effect = higher value; the pumps come from Candida albicans
[14] = target: ATP-binding cassette sub-family B member 6 (Homo sapiens) (UniProt Q9NP58); assay: ABCB6 transporter inhibitors, pilot screen, K562-ABCB6 cells, flow cytometry, validation set (AID 588550); details: K562-ABCB6 porphyrin accumulation, 1 h, at 10 µM, stronger effect = higher value;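 also: 0% = DMSO wells and 100% = benzethonium chloride 70 µM positive control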
ATP-binding cassette sub-family B member 6 (Homo sapiens), sequence (Q9NP58 whole entry, looked up): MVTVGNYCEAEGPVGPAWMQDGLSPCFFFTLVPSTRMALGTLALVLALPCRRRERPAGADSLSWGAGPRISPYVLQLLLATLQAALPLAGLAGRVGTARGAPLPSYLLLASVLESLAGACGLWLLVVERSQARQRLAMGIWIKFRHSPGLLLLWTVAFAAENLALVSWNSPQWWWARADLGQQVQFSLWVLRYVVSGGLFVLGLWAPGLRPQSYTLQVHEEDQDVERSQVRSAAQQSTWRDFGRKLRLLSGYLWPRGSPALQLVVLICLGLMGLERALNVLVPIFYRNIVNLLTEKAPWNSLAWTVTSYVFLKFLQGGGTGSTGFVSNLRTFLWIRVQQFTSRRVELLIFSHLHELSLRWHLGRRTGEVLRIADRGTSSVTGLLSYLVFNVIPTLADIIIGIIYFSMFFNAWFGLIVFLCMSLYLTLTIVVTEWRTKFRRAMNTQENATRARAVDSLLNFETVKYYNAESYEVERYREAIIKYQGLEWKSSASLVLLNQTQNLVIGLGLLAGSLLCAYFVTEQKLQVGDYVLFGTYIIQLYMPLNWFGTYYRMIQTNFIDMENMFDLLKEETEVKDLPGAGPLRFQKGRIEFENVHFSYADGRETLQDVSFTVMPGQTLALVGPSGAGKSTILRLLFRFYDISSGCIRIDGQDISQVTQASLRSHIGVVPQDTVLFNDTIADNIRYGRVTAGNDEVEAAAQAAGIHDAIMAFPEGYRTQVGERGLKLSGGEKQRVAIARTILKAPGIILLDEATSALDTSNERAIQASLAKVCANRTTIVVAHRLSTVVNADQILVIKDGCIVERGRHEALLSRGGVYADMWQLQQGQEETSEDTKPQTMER

[15] = promoters of myeloid differentiation in arrested cells, primary screen, cell-based, GFP/MAC1 double positive, flow cytometry, validation set (AID 588685;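 active = differentiation response of at least 50%, scaled between solvent and reference control, from cells with both markers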;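 also: compound exposure lasts four days before antibody staining and flow analysis; 0% = DMSO wells and 100% = 5 µM fulvestrant positive control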); details: ER-HoxA9 marrow cells, stronger effect = higher value, normalized: vehicle 0, fulvestrant 100

CCOC(=O)c1ccccc1NC(=O)c1ccc(F)cc1
inactive: percent of DMSO control GFP [1] 101% | GFP response vs DMSO [2] 108% | percent response of DMSO control [3] 103% | GFP response vs DMSO [4] 92.3% | GFP response, % of DMSO [5] 91.8% | vesicle binding response [6] 102% | inhibition [7] 10.9% | superoxide response (% of plate) [8] 100% | aptamer binding inhibition [9] 3% | inhibition [10] 6.01% | response [11] -5.23% | binding (% of control) [12] 98.8% | efflux inhibition (fraction of control) [13] 0.37 | inhibition [14] 13% | differentiation response [15] -13.1%
60.4%: double positive events [6]

COC(=O)CN1CC(=O)N(c2ccccc2)C1=S
59.2%: double positive events [6]
inactive: percent of DMSO control GFP [1] 101% | GFP response vs DMSO [2] 106% | percent response of DMSO control [3] 97.9% | GFP response vs DMSO [4] 100% | GFP response, % of DMSO [5] 95.8% | vesicle binding response [6] 171% | inhibition [7] 6.29% | superoxide response (% of plate) [8] 97.2% | aptamer binding inhibition [9] 1% | inhibition [10] 9.42% | response [11] 4.12% | binding (% of control) [12] 106% | efflux inhibition (fraction of control) [13] 0.22 | inhibition [14] -19% | differentiation response [15] 6.26%

COc1ccc(-c2cc3cc(OC)c(OC)cc3c(C)n2)cc1
inactive: percent of DMSO control GFP [1] 103% | GFP response vs DMSO [2] 105% | percent response of DMSO control [3] 102% | GFP response vs DMSO [4] 90.3% | GFP response, % of DMSO [5] 90.7% | vesicle binding response [6] 149% | inhibition [7] 5.36% | superoxide response (% of plate) [8] 96% | aptamer binding inhibition [9] 6% | inhibition [10] 1.41% | response [11] 1.33% | binding (% of control) [12] 106% | efflux inhibition (fraction of control) [13] -0.09 | inhibition [14] -2% | differentiation response [15] -8.27%
53.2%: double positive events [6]

COc1ccc(CNC(=O)C2CCN(C(=O)[C@@H](CC(C)C)NC(=O)OC(C)(C)C)CC2)cc1
63.6%: double positive events [6]
inactive: percent of DMSO control GFP [1] 98.3% | GFP response vs DMSO [2] 90.8% | percent response of DMSO control [3] 98.8% | GFP response vs DMSO [4] 92.3% | GFP response, % of DMSO [5] 92.7% | vesicle binding response [6] 326% | inhibition [7] 14.7% | superoxide response (% of plate) [8] 98.6% | aptamer binding inhibition [9] 1% | inhibition [10] -7.96% | response [11] -2.19% | binding (% of control) [12] 98.7% | efflux inhibition (fraction of control) [13] -0.09 | inhibition [14] 8% | differentiation response [15] 3.03%

COc1ccc(CC(=O)c2c(O)cc(O)cc2O)cc1OC
inactive: percent of DMSO control GFP [1] 103% | GFP response vs DMSO [2] 110% | percent response of DMSO control [3] 98.8% | GFP response vs DMSO [4] 101% | GFP response, % of DMSO [5] 97.5% | vesicle binding response [6] 171% | inhibition [7] 1.62% | superoxide response (% of plate) [8] 102% | aptamer binding inhibition [9] 1% | inhibition [10] 49.5% | response [11] -6.13% | binding (% of control) [12] 100% | efflux inhibition (fraction of control) [13] 0.18 | inhibition [14] 3% | differentiation response [15] 27.2%
58.4%: double positive events [6]

C[N+]12CCCCC1C(COC(=O)c1ccc3c(c1)OCO3)CCC2 (centres undefined)
62%: double positive events [6]
inactive: percent of DMSO control GFP [1] 97.6% | GFP response vs DMSO [2] 96.9% | percent response of DMSO control [3] 97.9% | GFP response vs DMSO [4] 85.3% | GFP response, % of DMSO [5] 93.9% | vesicle binding response [6] 116% | inhibition [7] 10.9% | superoxide response (% of plate) [8] 99.1% | aptamer binding inhibition [9] 5% | inhibition [10] -3.8% | response [11] 1.26% | binding (% of control) [12] 96.7% | efflux inhibition (fraction of control) [13] 0.14 | inhibition [14] 12% | differentiation response [15] -19.6%

COC1=CC(=O)CC(C)C12Oc1c(Cl)c(OC)cc(OC)c1C2=O (centres undefined)
42.3%: double positive events [6]
inactive: percent of DMSO control GFP [1] 105% | GFP response vs DMSO [2] 99.9% | percent response of DMSO control [3] 107% | GFP response vs DMSO [4] 103% | GFP response, % of DMSO [5] 98.7% | vesicle binding response [6] 131% | inhibition [7] 8.15% | superoxide response (% of plate) [8] 97.4% | aptamer binding inhibition [9] -1% | inhibition [10] 14.5% | response [11] 0.18% | binding (% of control) [12] 95.9% | efflux inhibition (fraction of control) [13] -0.09 | inhibition [14] 8% | differentiation response [15] -14.7%

COc1ccc(OCC(=O)N2c3ccc(C)cc3C3CN(C)CCC32)cc1 (centres undefined)
69.1%: double positive events [6]
inactive: percent of DMSO control GFP [1] 104% | GFP response vs DMSO [2] 101% | percent response of DMSO control [3] 105% | GFP response vs DMSO [4] 98.4% | GFP response, % of DMSO [5] 96.1% | vesicle binding response [6] 238% | inhibition [7] 10% | superoxide response (% of plate) [8] 90.6% | aptamer binding inhibition [9] -10% | inhibition [10] -6.29% | response [11] -0.64% | binding (% of control) [12] 106% | efflux inhibition (fraction of control) [13] 0.33 | inhibition [14] 5% | differentiation response [15] 32.1%

CC(C)Cc1cc(C(=O)N2CCC(N3CCC(C(=O)N4CCCC4)CC3)CC2)n[nH]1
inactive: percent of DMSO control GFP [1] 100% | GFP response vs DMSO [2] 89.7% | percent response of DMSO control [3] 109% | GFP response vs DMSO [4] 96.4% | GFP response, % of DMSO [5] 102% | vesicle binding response [6] 191% | inhibition [7] -2.11% | superoxide response (% of plate) [8] 102% | aptamer binding inhibition [9] -3% | inhibition [10] 3.03% | response [11] 1.07% | binding (% of control) [12] 107% | efflux inhibition (fraction of control) [13] -0.16 | inhibition [14] 3% | differentiation response [15] -27.6%
47.5%: double positive events [6]
